Each structure is given as a SMILES string. Records with an inconclusive call do not appear. Where a call stands in place of a potency, no number is given. Activity calls are given as the source filed them. The call rests on the fitted dose curve; in most records, active means well fitted cell-killing curve with a large enough effect in the repeat runs; inconclusive means weak or mixed curves, or effect the other way; inactive means flat fitted curve, though single readings scatter. Residues, ends and D or L forms follow the SMILES beside them.

This assay is described as follows: qHTS RealTime-Glo MT Cell Viability Assay in HEK293 cells - 8 hour (AID 1224887). Further: top concentration of the series differs between compounds; nearly all actives have a fitted effect of over 50% in size. As to conditions: RealTime-Glo luminescence; series mostly up to 76.8 µM. From the text:
U.S. Tox21 Program National Center for Advancing Translational Sciences [NCATS] NIH Chemical Genomics Center [NCGC] U.S. Environmental Protection Agency [EPA] National Institutes of Environmental Health Sciences [NIEHS] National Toxicology Program [NTP] U.S. Food and Drug Administration [FDA] Tox21 Assay Overview: Measure of cell viability is critical in the cell-base assay. Analysis of cell viability is necessary for the characterization of cell responses to cytotoxic drugs and environmental stress. A RealTime-Glo MT Cell Viability Assay to monitor cell viability in real time of continues cell culture during 40 hours of compound treatment was used to screen Tox21 10K library compounds in Hek293 cells. The RealTime-Glo MT Cell Viability Assay is a nonlytic, homogeneous, bioluminescent method to measure cell viability in real time using a simple, plate-based method. The assay involves adding NanoLuc luciferase and a cell-permeant prosubstrate to cells in culture. Viable cells reduce the proprietary prosubstrate to generate a substrate for NanoLuc luciferase. This substrate diffuses from cells into the surrounding culture medium, where it is rapidly used by the NanoLuc Enzyme to produce a luminescent signal. The signal correlates with the number of viable cells, making the assay well suited for cytotoxicity studies.
Tox21 Assay Protocol Summary: The mixture of Hek293 cell suspension and reagents were dispensed at 600cells/6 ul/well in 1536-well tissue culture treated black solid bottom plates using a Multidrop dispenser. After the assay plates were incubated at a 37 C/5% CO2 incubator for 5 hours, 23 nL of compounds dissolved in DMSO, positive and negative controls was transferred to the assay plate by a pintool work station. The plates were incubated at 37 C for 40 hours. The luminescence intensity were measured at 0h, 8h, 16h, 24h, 32h and 40h time points using ViewLux plate reader during compound treatment.
A general note: qHTS replaces the single test concentration by a dilution series.
In the case of `CCC1(c2ccccc2)C(=O)NCNC1=O`, the Potency entry was “inactive”.

For `Nc1ccn([C@H]2CC[C@@H](CO)O2)c(=O)n1`, the Potency entry is “inactive”.

As to `NC(=O)c1ccccc1O`, the Potency result was “inactive”.

Regarding `O=C(O)CCCCCCCC(=O)O`, the Potency entry is “inactive”.

`O=C(O)CCCCC(=O)O`: the Potency entry was “inactive”.

As for `O=C(O)c1[nH]n(-c2ccc(S(=O)(=O)O)cc2)c(=O)c1N=Nc1ccc(S(=O)(=O)O)cc1`, the Potency result was “inactive”.

`Nc1ccc(S(=O)(=O)Nc2nccs2)cc1`: the Potency result is “inactive”.

For `CC(O)CO` (stereo not given), the Potency entry was “inactive”.

On to `O=c1cc[nH]c(=S)[nH]1`, for which the Potency entry is “inactive”.

For `O=C1NC(=O)c2ccccc21`, the Potency entry is “inactive”.

Turning to `NC(N)=NC(=O)c1nc(Cl)c(N)nc1N`, the Potency result is “inactive”.

On to `CCOc1ccc(NC(=O)CC(C)O)cc1` (stereo not given), for which the Potency entry is “inactive”.

For the molecule `Oc1ccc(/C=C/c2cc(O)cc(O)c2)cc1`, the Potency entry is “inactive”.

Turning to `O=C(O)C(=O)O`, the Potency result is “inactive”.

`CCCCC1C(=O)N(c2ccccc2)N(c2ccccc2)C1=O`: the Potency entry was “inactive”.

For `OCCc1ccccc1`, the Potency entry is “inactive”.

On to `O=C1CN(/N=C/c2ccc([N+](=O)[O-])o2)C(=O)N1`, for which the Potency result is “inactive”.

As to `NC(=O)c1cnccn1`, the Potency entry was “inactive”.

Turning to `Cc1ccc(O)cc1`, the Potency entry is “inactive”.

For `CCCN(CCC)S(=O)(=O)c1ccc(C(=O)O)cc1`, the Potency entry was “inactive”.

Take `CCCCOC(=O)CC(CC(=O)OCCCC)(OC(C)=O)C(=O)OCCCC`: the Potency result is “inactive”.

As for `C1N2CN3CN1CN(C2)C3`, the Potency entry was “inactive”.

With `CC(O)C(=O)O` (stereo not given), the Potency result is “inactive”.

As for `COc1ccc2[nH]cc(CCNC(C)=O)c2c1`, the Potency result was “inactive”.

In the case of `COC(=O)[C@H](Cc1ccccc1)NC(=O)[C@@H](N)CC(=O)O` (H-Asp-Phe-OMe), the Potency result was “inactive”.

Consider `Cn1cc[nH]c1=S`, for which the Potency result was “inactive”.

As for `CC(O)CN(CCN(CC(C)O)CC(C)O)CC(C)O` (stereo not given), the Potency result was “inactive”.

Turning to `O=C(c1ccccc1)C(O)c1ccccc1` (stereo not given), the Potency entry was “inactive”.

Turning to `CCCCCCCCCCCCCCCC(=O)O`, the Potency result was “inactive”.

As for `CC(=O)Nc1nnc(S(N)(=O)=O)s1`, the Potency entry is “inactive”.

Regarding `NNC(=O)c1ccncc1`, the Potency entry was “inactive”.

As to `Cn1c(=O)c2[nH]cnc2n(C)c1=O`, the Potency entry is “inactive”.

Turning to `O=C(O)c1cccnc1`, the Potency result was “inactive”.

Turning to `Cc1ccc(S(=O)(=O)NC(=O)NN2CCCCCC2)cc1`, the Potency result is “inactive”.

Consider `N=C(N)c1ccc(OCCCCCOc2ccc(C(=N)N)cc2)cc1`, for which the Potency result was “inactive”.

Regarding `CC(C)[C@@H]1CC[C@@H](C)C[C@H]1O`, the Potency result is “inactive”.

As to `O=C(C1CCCCC1)N1CC(=O)N2CCc3ccccc3C2C1` (stereo not given), the Potency result is “inactive”.

Consider `O=C(c1ccccc1)c1ccccc1`, for which the Potency entry was “inactive”.

As for `NC(N)=O`, the Potency result was “inactive”.

Consider `O=C(O)CCC(=O)O`, for which the Potency result was “inactive”.

The record behind these values is PubChem BioAssay (Tox21).
